According to ChEMBL document CHEMBL4513216, “Probing the Open Global Health Chemical Diversity Library for Multistage-Active Starting Points for Next-Generation Antimalarials” (ACS Infect Dis, 2020):
Screen size: about 69,000 compounds; about 8,600 (12%) showed an effect of 50% or more. The entries come from a sample that favours strong results as a whole.

Test system: Plasmodium berghei
Experiment: Screen against P. berghei liver stage (PbLuc), transformed with Luciferase, at 10uM
Assay type: functional, HepG2
Conditions: tested at 10 uM

| SMILES | INHIBITION [%] |
| --- | --- |
| COc1ccnc(N2CCN(C(=O)c3cc(C4CC4)[nH]n3)CC2)n1 | 25.1 |
| COCCNC(=O)c1cc(OC)c2ccoc2c1 | 27.7 |
| CCCc1nnsc1C(=O)N1CCN(CC(O)c2ccco2)CC1 (stereo not drawn) | 7.85 |
| OCCNc1nccc(-c2c[nH]nc2-c2cccnc2)n1 | 15.9 |
| CCn1ccnc1CN1CCN(Cc2ccc(C#N)cc2)CC1 | 48.1 |
| Cc1ccccc1CN(C)C(=O)CN1CCCCC1Cn1cncn1 (stereo not drawn) | 81.2 |
| Cc1nn(C)c(C)c1S(=O)(=O)NCCn1ccc(-c2cccs2)n1 | 63.1 |
| Cc1ccc(CN2CC[C@H]3[C@@H]2CCC(=O)N3CCN2CCCC2)s1 | 32.4 |
| COCc1nc(CN2CCOC(CNc3cccnn3)C2)cs1 (stereo not drawn) | 14.1 |
| Cc1nc(CCNC(=O)C(N)c2c(C)n[nH]c2C)sc1C (stereo not drawn) | 56 |
| CC(=O)N1CCCC(Cc2cnc(-n3ccnc3)cn2)C1 (stereo not drawn) | -33.4 |
| CN1CCN2C[C@@H](CO)[C@H](c3ccccc3)[C@H]2C1 | 17.7 |
| CCS(=O)(=O)c1ccc2c(c1)OCCCO2 | 55.9 |
| Cc1noc(CN(Cc2cccs2)C2CCS(=O)(=O)C2)n1 (stereo not drawn) | 49.8 |
| COCCC(=O)NCC1CCC(C(c2ccccn2)N(C)C)CC1 (stereo not drawn) | 3.48 |
| Cn1nc(CNC(=O)C2CCCCC2)cc1C1CC1 | 13.6 |
| CC1=N[C@@]2(CC[C@@H]3CN(Cc4cccc(Cl)c4)C[C@@H]32)C(=O)N1CC1CC1 | 14.9 |
| Cc1cc(O)n(-c2ccc3nnc(C)n3n2)n1 | 6.83 |
| CC1c2ncc(CNC(=O)C3CC3)n2CCN1Cc1cccnc1 (stereo not drawn) | -5.31 |
| COc1ccc(F)cc1NC(=O)NCC1(CN2CCOCC2)CC1 | 28.15 |
| O=C(O)CCc1cc2n(n1)CCCN(C(=O)c1cc3ccccc3s1)C2 | 67.9 |

| SMILES | INHIBITION [%] |
| --- | --- |
| Cc1ccc(-c2ccsc2C(=O)NC2CCS(=O)(=O)C2)cc1 (stereo not drawn) | -63.5 |
| Fc1cccc(CN2CCC(c3n[nH]c4ncccc34)CC2)c1F | 42.6 |
| CC(C)c1cc(NC2CCCN(C(=O)c3cccs3)C2)ncn1 (stereo not drawn) | 80 |
| CC1CC2(CCN(C(=O)c3csnn3)CC2)c2ccccc21 (stereo not drawn) | 15.9 |
| c1cc(-c2cncnc2)cc(-c2ccn(CC3CCNC3)n2)c1 (stereo not drawn) | 46.4 |
| Cc1noc(C2CCN(Cn3cc(Cl)cn3)CC2)n1 | 37.9 |
| CCC(=O)N1CC[C@H]2[C@H](C[C@@H](Cn3cccn3)N2c2nccs2)C1 | 21.6 |
| Cn1cccc1C(=O)N1CCC2(CCCN(CC3CC3)C2=O)C1 (stereo not drawn) | 9.63 |
| Cn1ncc2c(N3CCC3)nc(-c3ccncc3)nc21 | -3.83 |
| CC(=O)N1CCC(N2CC(Cc3nccc4ccn(C)c34)C2)CC1 | 28 |
| c1cnc(N2CCO[C@H]3[C@H](OCCN4CCCC4)CC[C@@H]32)nc1 | 43.8 |
| CNS(=O)(=O)CC(=O)N(C1CC1)C1Cc2ccccc2C1 | 32 |
| COCC1CN(C(=O)COc2ccc(C)cc2)Cc2cn(C)nc21 (stereo not drawn) | 5.96 |
| CN1CCC2(CCCN(c3nccc(C(F)(F)F)n3)C2)CC1 | -2.35 |
| CCS(=O)(=O)CC(=O)NCC1(c2c(F)cccc2F)CCCC1 | 57.4 |
| CC(C)n1nnc(CC(=O)NCC2(c3cccc(F)c3)CCCC2)n1 | 26.7 |
| CC(=O)NCCc1ccc(S(=O)(=O)Nc2ccc(C)c(F)c2)s1 | 32.3 |
| COC(=O)c1ccc(N2CCN(C(=O)c3ccc(=O)n(C)c3)CC2)cc1 | 36.9 |
| Cc1ccc(S(=O)(=O)NC(C)(C)CN)c(F)c1 | -21.8 |
| Cc1noc([C@H]2C[C@H]3OCC[C@H]3N(Cc3ccc(F)cc3)C2)n1 | 35.7 |
| Cc1nn(C(C)(C)C)c(=O)n1CC(=O)NC(C)(C)C | -53.6 |

| SMILES | INHIBITION [%] |
| --- | --- |
| CC(C)Cc1cc(C(=O)N2CCC(Oc3cccnc3)CC2)n(C)n1 | 5.11 |
| CSC1(CNC(=O)CCc2ccc(Cl)s2)CCOCC1 | -19.1 |
| CC(=O)Nc1ncc(S(=O)(=O)Nc2ccccc2F)s1 | 15.9 |
| CN1CCOC(C)(C(=O)N2CCSCC2)C1 (stereo not drawn) | 18.3 |
| CN(C)CCN(Cc1ccc(Cl)cc1)C(=O)c1cc[nH]n1 | 10 |
| O=C1CCCN1Cc1ncn2c1CN(Cc1cccs1)CCC2 | 21.8 |
| Cn1ccnc(Sc2cccc(C#N)c2)c1=O | 15 |
| CCC(=O)N1CCCc2c(cnn2C)C1 | -5.452 |
| Cc1ccc(C2(CN3CCN(Cc4cnc(C)n4C)CC3)CC2)cc1 | 12.8 |
| Cc1cc(OCC(=O)N2CCCC(c3nccs3)C2)no1 (stereo not drawn) | -19.6 |
| O=C(c1cnccn1)N1CCc2ncc(CN3CCOCC3)n2CC1 | 48.6 |
| CC(=O)N1CCN(C(=O)CCCc2nc(C(C)C)no2)CC1 | -8.61 |
| Cc1nn(-c2ncnc3[nH]cnc23)c2c1C(C(C)C)CC(=O)N2 (stereo not drawn) | -21.2 |
| COc1cc(C(=O)NS(=O)(=O)c2cc(Cl)sc2Cl)ccc1OC(F)F | 93.6 |
| CC(C)n1ccnc1C1CCCN(c2nc3ccccc3s2)C1 (stereo not drawn) | 61.2 |
| COCC(=O)N1CCN(C(=O)C2(c3ccc(C)c(OC)c3)CC2)CC1 | 50.9 |
| COc1cccc(CN(C)Cc2c(C)noc2C)c1OC | -6.61 |
| N#Cc1ncn(CCC(=O)Nc2ccccc2F)n1 | -3.77 |
| Cc1nc2c(c(=O)n1C)CCN(Cc1cc3ccccc3[nH]1)CC2 | 60.4 |
| CC(C)n1nc(CN(C)C)c2c1CN(C(=O)CC1CC1)CC2 | 61.5 |
| CC(CCc1ccccc1)N1CCC(C(=O)NCc2ccccc2)CC1 (stereo not drawn) | 46.7 |
